SMARCA2 activ: SMARCA2 function activation, primary screen; MG213 cells, MMTV-luciferase reporter, dexamethasone, overnight; activation, % at 9.1 µM; actives 1% (n = 370,000); AID 652017; in the data active = activation above about 7.8%
PG9 binder: PG9 antibody binding by small molecule | actives 0.43% (n = 360,000) | AID 624416 | TR-FRET gp120-PG9 antibody binding | inhibition, % at 6.7 µM; in the data active = inhibition above about 8.5%
HSF1 inhib: HSF1 inhibition | NIH3T3-HGL HSE-luciferase, MG132-induced, luminescence 8 h; stronger effect = lower value | activity change, negative = inhibition, % at 7.5 µM (by protocol) | actives 0.77% (n = 300,000) | AID 2098;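 active = more than half of replicate wells show activity change below -50%, luminescence cut by over half; inconclusive = some wells, but at most half, below -50%; inactive = no replicate well below -50%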;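 also: luciferase reports HSF-1 transcriptional activity via heat shock element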
FXN GAA850 act: activators of GAA850 frataxin (FXN) promoter; AID 540364; HEK293 lucGAA850 FXN promoter luciferase reporter, 24 h; percent of 10 µM SAHA response; actives 0.56% (n = 360,000); activation, % at 6 µM;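 active = activation above the average of all compounds screened plus 3 SD, cutoff fixed separately per campaign, cut at about 7.5% in these data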
HSP90 refold inh: inhibitors of HSP90 luciferase refolding in rabbit reticulocyte lysate; luciferase refolding luminescence, 3 h; inhibition, % at 5.6 µM; actives 0.91% (n = 290,000); AID 1789;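 active = inhibition above the screen-wide mean plus 3 SD, computed separately per campaign, cut at about 16% in these data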;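 also: inhibitors lower the luminescence because luciferase stays unfolded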
AI-2 QS mod: modulates the Vibrio harveyi AI-2 quorum sensing system | actives 0.4% (n = 300,000) | activity change, % at 7.5 µM | Vibrio harveyi JMH597 AI-2 luminescence/OD600 ratio, 9 h; stronger effect = lower value; strain lacks LuxN and CqsS sensors; 0 = neutral-control median; in the data active = activity change below about -75%, passing the limit was not always enough; inconclusive = no clear call, values can overlap the other calls;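 also: luminescence divided by OD600 gain over 9 h not by final OD600 alone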
GAA30 FXN cntr: counter-screen for GAA850 frataxin promoter activators: GAA30 promoter activation; activation, % at 6 µM; shares compounds with FXN GAA850 act; actives 66% (n = 1,900); HEK293 lucGAA30 FXN promoter luciferase, 24 h; DMSO = 0%, 5 µM ipriflavone = 100%;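 active = mean activation above the mean of solvent-only control wells plus 3 SD, cut at about 22% in these data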;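 also: counterscreen of GAA850 promoter hits where activity marks nonselective or luminescence artifacts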
GAA850 confirm: confirmation of GAA850 frataxin (FXN) promoter activators; shares compounds with FXN GAA850 act; HEK293 lucGAA850 FXN promoter luciferase reporter, 24 h; 100% = activation by SAHA; activation, % at 6 µM; actives 86% (n = 1,900); AID 588351;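 active = mean activation above a set limit taken from the primary screen, cut at about 8% in these data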
Of the large screens only hits and unclear results are named; the others gave an inactive call (follow-up assays come after a bar, where shown). Shown are actives, neighbours in structure and some others; about 3.4% of the full set was active somewhere.

Nc1nc2c(ncn2[C@@H]2O[C@H](C(=O)N[C@@H](Cc3ccccc3)C(=O)NCc3ccc4c(c3)OCO4)[C@@H](O)[C@H]2O)c(=O)[nH]1	none (no result: HSF1 inhib, FXN GAA850 act, HSP90 refold inh, AI-2 QS mod)
Nc1nc(NCCOCCO)nc(NC2CCCCC2)c1[N+](=O)[O-]	none
Cc1ccc(/C=N/NC(=O)c2ccc(C(=O)N/N=C/c3ccc(C)s3)o2)s1	none
CN(C)S(=O)(=O)c1cccc(NC(=S)NC23CC4CC(CC(C4)C2)C3)c1	none
CCN(CC)c1ccc(/C=N/NC(=O)c2nnn(-c3nonc3N)c2CN(C)C2CCCCC2)cc1	none (no result: HSF1 inhib, HSP90 refold inh, AI-2 QS mod)
CCN(CC)c1ccc(S(=O)(=O)N2CCCCC2)cc1NC(=O)CSCc1c(C)noc1C	FXN GAA850 act 10 (no result: HSF1 inhib, HSP90 refold inh, AI-2 QS mod) | GAA30 FXN cntr inactive | GAA850 confirm 22
COCc1c(C(=O)N/N=C(/C)c2ccc(OCc3ccccc3)cc2)nnn1-c1nonc1N	none
Cc1ccc(NC(=O)CCc2nnc3ccc(N4CCOCC4)nn23)cc1C	FXN GAA850 act 13 | GAA30 FXN cntr inactive | GAA850 confirm inactive
CCOC(=O)c1c(C)[nH]c(C(=O)CSc2ccccc2)c1C	none
CN(C)CCNC(=O)c1cccc(-c2cnc3c(NC=O)cc(/C=C/c4ccccc4)cn23)c1	none (no result: HSF1 inhib, HSP90 refold inh, AI-2 QS mod)
O=C1/C(=C\c2ccc(O)c(O)c2)N=C2CCCCCN12	FXN GAA850 act 9.8 | GAA30 FXN cntr 74.0 | GAA850 confirm 18.8
Nc1c(C=C2C=CC(=O)C=C2)c(=O)nc2snc(SCc3ccccc3)n12	FXN GAA850 act 7.7 | GAA30 FXN cntr 58.9 | GAA850 confirm 15.2
Cc1cccc(Cl)c1-n1nnnc1C1(C)CSCC(=O)N1Cc1ccc(F)cc1 (stereo not drawn)	none (no result: PG9 binder, HSF1 inhib, FXN GAA850 act, HSP90 refold inh, AI-2 QS mod)
O=C(O)C1CCCCC1C(=O)NCc1ccccc1 (stereo not drawn)	none
COc1ccc(C(=O)/C=C/Sc2nc3ccccc3o2)cc1	FXN GAA850 act 9.8 | GAA30 FXN cntr inactive | GAA850 confirm inactive
CC(C)C[C@H]1COc2cc(N3CCSCC3)ccc2S(=O)(=O)N1C	none (no result: PG9 binder, HSF1 inhib, FXN GAA850 act, HSP90 refold inh, AI-2 QS mod)
CCOc1ccc(-n2c(SCC(=O)c3ccc4ccccc4c3)nnc2-c2cccc(Cl)c2)cc1	none (no result: PG9 binder, HSF1 inhib, FXN GAA850 act, HSP90 refold inh, AI-2 QS mod)
CC(Oc1ccc2c(-c3ccccc3)cc(=O)oc2c1)C(=O)NCCCn1ccnc1 (stereo not drawn)	FXN GAA850 act 8.7 | GAA30 FXN cntr inactive | GAA850 confirm inactive
O=C(NC12CC3CC(CC(C3)C1)C2)N(Cc1ccccc1)Cc1ccncc1	FXN GAA850 act 10 | GAA30 FXN cntr inactive | GAA850 confirm 13
COc1cc2c(cc1NC(=O)C1CCCO1)oc1ccccc12 (stereo not drawn)	FXN GAA850 act 8.6 | GAA30 FXN cntr 109 | GAA850 confirm 31
N#CCn1c2ccccc2c2nc3ccccc3nc21	FXN GAA850 act 9.3 | GAA30 FXN cntr 52 | GAA850 confirm 18
O=C(Cn1ncc(Cl)c(Cl)c1=O)c1ccc2c(c1)OCCO2	FXN GAA850 act 8.6 (no result: HSF1 inhib, HSP90 refold inh, AI-2 QS mod) | GAA30 FXN cntr inactive | GAA850 confirm 18
C=C1C(=O)O[C@@H]2[C@H]1[C@@H](OC(=O)/C(C)=C/C)C/C(C)=C\C(=O)/C=C(\C)[C@@H]2O	none (no result: HSP90 refold inh)
CCOC(=O)C(=O)C1=C(N2CCOCC2)/C(=C\c2ccc(F)cc2)CC1	FXN GAA850 act 7.6 | GAA30 FXN cntr inactive | GAA850 confirm 9.0
Cc1c(CCC(=O)NC2CC2)c(=O)oc2cc(O)ccc12	FXN GAA850 act 15 | GAA30 FXN cntr inactive | GAA850 confirm 11
Cc1cc(OC(C)C(=O)N(Cc2ccco2)C2CCS(=O)(=O)C2)ccc1Cl (stereo not drawn)	FXN GAA850 act 11.7 (no result: SMARCA2 activ, PG9 binder) | GAA30 FXN cntr inactive | GAA850 confirm inactive
CC1CCCCN1S(=O)(=O)c1ccc(S(=O)(=O)N2CCN(C)CC2)cc1 (stereo not drawn)	none
Cc1c(Cl)cccc1NC(=O)CSc1nncn1-c1cccnc1	none
CC(C)n1cnc2c(Nc3cccc(Cl)c3)nc(NCCCO)nc21	FXN GAA850 act 8.7 (no result: HSP90 refold inh) | GAA30 FXN cntr 53.5 | GAA850 confirm 15.4
CCOc1ccc(C2C(C(=O)c3ccc(C)o3)=C(O)C(=O)N2c2nc(C)c(C(=O)OC)s2)cc1 (stereo not drawn)	FXN GAA850 act 7.6 | GAA30 FXN cntr 33.5 | GAA850 confirm 18.1
COCC(=O)Nc1ccc2c(c1)C(=O)N(C)[C@@H]1CC[C@@H](CC(=O)OC)O[C@H]1CO2	none (no result: PG9 binder, HSF1 inhib, FXN GAA850 act, HSP90 refold inh, AI-2 QS mod)
COc1ccc(N2Cc3ccc(OC)c(OC)c3C2=O)cc1	FXN GAA850 act 8.5 | GAA30 FXN cntr 100 | GAA850 confirm 28
O=C(O)c1c(-c2ccccc2)oc2ccc(O)cc12	none
COc1ccc(N=C2NN=C(c3ccc4c(c3)OCCO4)CS2)cc1	none
COc1ccc(Cl)cc1NC(=O)C1CCCO1 (stereo not drawn)	none
CC(=O)N(Cc1ccccc1)c1nccs1	none (no result: HSF1 inhib, FXN GAA850 act, HSP90 refold inh, AI-2 QS mod)
O=C(COC(=O)CNS(=O)(=O)c1ccc2ccccc2c1)Nc1ccc2c(c1)OCO2	none
Cc1cccc(/C(N)=N/OC(=O)c2ccc3c(c2)OCO3)c1	FXN GAA850 act 7.9 | GAA30 FXN cntr 105.0 | GAA850 confirm 38.9
Cc1cc(NCCCN(C)C)n2c(nc3ccccc32)c1C#N	none
O=C(NNC(=O)c1ccc(Cl)cc1Cl)c1ccncc1	none
CCn1c2ccc(C)cc2c2nc3cc(C(=O)O)ccc3nc21	FXN GAA850 act 8.0 | GAA30 FXN cntr 147 | GAA850 confirm 47
C[C@@H]1CN(S(=O)(=O)C(C)(C)C)[C@H](CCO)/C1=C\CCO	none (no result: HSF1 inhib, FXN GAA850 act, HSP90 refold inh, AI-2 QS mod)
CC(=O)c1cc2c(C)c(C(=O)c3ccccc3)oc2cc1O	FXN GAA850 act 8.8 | GAA30 FXN cntr 122 | GAA850 confirm 39
CCOC(=O)c1c(C)nc2c3ccccc3ccn12	FXN GAA850 act 8.1 | GAA30 FXN cntr 118 | GAA850 confirm 44
Cc1ccc(OCCCCN2CCC(C)CC2)c(Br)c1	none
COC(=O)[C@]1(Cc2ccccc2)N[C@H](CN(C)C(=O)Nc2ccccc2)[C@@H]2C(=O)N(Cc3ccccc3)C(=O)[C@@H]21	none (no result: HSF1 inhib, HSP90 refold inh, AI-2 QS mod)
O=C(CCSc1ccc(Cl)cc1)N1CCN(c2ccc(O)cc2)CC1	none
O=C(Nc1nc2ccccc2n1CCOc1ccccc1)c1ccco1	none
COC(=O)c1cccc(Cn2ccc3ccc(-c4ccc5ccn(C(=O)c6ccc(C)cc6)c5c4)cc32)c1	none (no result: PG9 binder, HSF1 inhib, FXN GAA850 act, HSP90 refold inh, AI-2 QS mod)
CCOC(=O)CC(S(=O)(=O)c1ccccc1)S(=O)(=O)c1ccccc1	none (no result: HSF1 inhib, HSP90 refold inh, AI-2 QS mod)
COCCn1c(NC(=S)NC(=O)C2CC2)cc(=O)[nH]c1=O	none
O=C1[C@H]2[C@@H](c3ccc(F)cc3)N3C(=O)N(c4ccccc4)C(=O)[C@@]3(Cc3ccccc3)[C@H]2C(=O)N1C1CCCCC1	FXN GAA850 act 10 (no result: HSP90 refold inh) | GAA30 FXN cntr 23 | GAA850 confirm inactive
